Results from PubChem BioAssay (EPA / NIEHS).
Active and inactive are the calls of the source. Rule for the calls: active = hit-call score of the fitted dose curve at least 0.9, where 1 is the maximum; inactive = score below 0.9.

biological target: Hepatocyte nuclear factor 6 (Homo sapiens) (UniProt Q9UBC0); experiment: ATG_HNF6_CIS: Attagene CIS-FACTORIAL HepG2 Assay for human Hepatocyte Nuclear Factor 6 (HNF6) (AID 2282952); conditions: HepG2 Attagene cis-factorial HNF6 reporter transcription; actives raise or lower the signal
Summary of the method: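 Reporter mRNA induction or loss in HepG2 after 24 h exposure; transient cis-MRTU transfection; fragments quantified by capillary electrophoresis; bidirectional analysis, DMSO as negative control.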

Hepatocyte nuclear factor 6 (Homo sapiens), sequence (Q9UBC0 whole entry, looked up, the tested form may be a part): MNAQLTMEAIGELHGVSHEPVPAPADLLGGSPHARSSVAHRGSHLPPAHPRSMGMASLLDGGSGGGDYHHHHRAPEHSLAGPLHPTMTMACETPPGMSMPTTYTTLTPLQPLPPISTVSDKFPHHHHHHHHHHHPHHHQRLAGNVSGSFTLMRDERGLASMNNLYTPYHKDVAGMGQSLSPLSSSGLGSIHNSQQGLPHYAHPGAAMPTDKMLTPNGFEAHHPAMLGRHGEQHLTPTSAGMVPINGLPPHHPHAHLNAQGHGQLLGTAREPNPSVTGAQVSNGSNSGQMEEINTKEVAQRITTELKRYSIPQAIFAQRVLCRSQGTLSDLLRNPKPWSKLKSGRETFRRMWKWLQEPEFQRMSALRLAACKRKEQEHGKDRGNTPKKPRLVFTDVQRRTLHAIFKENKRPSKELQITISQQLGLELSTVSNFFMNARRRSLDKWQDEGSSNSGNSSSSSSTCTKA

| SMILES | outcome | AC50 |
| --- | --- | --- |
| COc1cc(-c2nc(NC(=O)c3cc4cc(C)cc(C)c4n3CC(=O)O)sc2CCC2CCCCC2)c(OC)cc1Cl | inactive |  |
| CCCCCCCCCCCC(=O)OC | inactive |  |
| COCCOCCOC | inactive |  |
| CCCCCCCCCCO | inactive |  |
| CCOC(=O)C(C)(C)Oc1ccc(Cl)cc1 | inactive |  |
| CC(CO)OC(C)CO (centres undefined) (tested in a mixture with another compound) | inactive |  |
| CCc1c(C(=O)NN2CCCCC2)nn(-c2ccc(Cl)cc2Cl)c1-c1ccc(Br)cc1 | inactive |  |
| CNC(=O)[C@H]1O[C@@H](n2cnc3c(NCc4cc(Cl)ccc4OCc4cc(C)no4)ncnc32)[C@H](O)[C@@H]1N | inactive |  |
| C[Si]1(C)O[Si](C)(C)O[Si](C)(C)O[Si](C)(C)O1 | inactive |  |
| CCCCc1ccc2c(n1)[C@@H](c1ccc(OC)cc1C[C@H](C)C(=O)O)[C@H](C(=O)O)[C@H]2c1ccc2c(c1)OCO2 | inactive |  |
| O=C(O)CCCCC(=O)O | inactive |  |
| CCCCN(CCCC)CCCC | inactive |  |
| CN[C@H]1CC[C@@H](c2ccc(Cl)c(Cl)c2)c2ccc(S(N)(=O)=O)cc21 | inactive |  |
| Cc1cc(=O)[nH]c(=S)[nH]1 | inactive |  |
| Cc1nc(-c2ccc3c(c2)CCN(CCC2CCC(NC(=O)/C=C/c4ccc(F)cc4)CC2)CC3)no1 (centres undefined) | inactive |  |
| Cc1ccc(Cl)cc1 | inactive |  |
| NC(=O)Cn1c(=O)cc(CCN2CCN(c3nccc4sccc34)CC2)c2ccc(F)cc21 | inactive |  |
| Cc1ccccc1Cl | inactive |  |
| COc1cc(/C=C/C(=O)CC(=O)/C=C/c2ccc(O)c(OC)c2)ccc1O |  | 47.4 µM (active) |
| Nc1nc(N)c2nc(CNc3ccc(C(=O)N[C@@H](CCC(=O)O)C(=O)O)cc3)cnc2n1 | inactive |  |
| COc1cc(S(=O)(=O)O)c(C)cc1N=Nc1c(O)ccc2cc(S(=O)(=O)O)ccc12 | inactive |  |
| CN1CCN(Cc2cc(-c3ccc4[nH]c(=O)oc4c3)co2)[C@@H](c2ccc(F)cc2)C1 | inactive |  |
| FC(F)(F)C(F)(F)C(F)(F)C(F)(F)C(F)(F)C(F)(F)CCI | inactive |  |
| Cc1nc(C)nc(N2C[C@@H](C)N(c3ccnc([C@@H](C)O)n3)[C@@H](C)C2)n1 | inactive |  |
| NS(=O)(=O)c1cc2c(cc1Cl)NCNS2(=O)=O | inactive |  |
| Cc1c(C(=O)O)c(O)cc2c1C(=O)c1c(O)c([C@@H]3O[C@H](CO)[C@@H](O)[C@H](O)[C@H]3O)c(O)c(O)c1C2=O | inactive |  |
| Cc1cc(NC(=O)C(=O)O)cc(C)c1Oc1ccc(O)c2c1CCC2 | inactive |  |
| O=C(O)Cc1ccccc1Nc1c(Cl)cccc1Cl | inactive |  |
| O=c1[nH]cc(F)c(=O)[nH]1 | inactive |  |

biological target: Heat shock factor protein 1 (Homo sapiens) (UniProt Q00613); experiment: ATG_HSE_CIS: Attagene CIS-FACTORIAL HepG2 Assay for human Heat Shock Transcription Factor 1 (HSE) (AID 2282953); conditions: HepG2 HSE cis-reporter, Attagene RNA transcription; actives raise or lower the signal
Summary of the method: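 HepG2 cells transfected with cis-promoter reporter units sensing endogenous transcription factor activity; reporter mRNA quantified 24 h post-dose by RT-PCR and capillary electrophoresis of 6-FAM-labelled products. Bidirectional fitting against DMSO.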

Heat shock factor protein 1 (Homo sapiens), sequence (Q00613 whole entry, looked up): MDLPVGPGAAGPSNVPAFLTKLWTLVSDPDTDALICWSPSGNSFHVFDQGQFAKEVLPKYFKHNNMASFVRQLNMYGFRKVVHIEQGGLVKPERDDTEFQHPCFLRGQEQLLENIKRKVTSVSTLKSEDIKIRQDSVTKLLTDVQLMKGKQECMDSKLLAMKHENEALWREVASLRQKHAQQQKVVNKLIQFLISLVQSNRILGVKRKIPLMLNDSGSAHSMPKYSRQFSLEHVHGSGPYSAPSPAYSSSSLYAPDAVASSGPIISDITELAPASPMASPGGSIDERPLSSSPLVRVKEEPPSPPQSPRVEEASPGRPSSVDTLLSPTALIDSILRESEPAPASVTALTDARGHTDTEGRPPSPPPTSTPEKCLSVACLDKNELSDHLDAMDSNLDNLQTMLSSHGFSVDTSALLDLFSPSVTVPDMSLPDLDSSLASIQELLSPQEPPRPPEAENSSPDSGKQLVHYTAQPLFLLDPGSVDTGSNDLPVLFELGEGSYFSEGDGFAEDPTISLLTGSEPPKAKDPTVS

| SMILES | AC50 | outcome |
| --- | --- | --- |
| COc1cc(-c2nc(NC(=O)c3cc4cc(C)cc(C)c4n3CC(=O)O)sc2CCC2CCCCC2)c(OC)cc1Cl | 65.7 µM (active) |  |
| CCCCCCCCCCCC(=O)OC |  | inactive |
| COCCOCCOC |  | inactive |
| CCCCCCCCCCO |  | inactive |
| CCOC(=O)C(C)(C)Oc1ccc(Cl)cc1 |  | inactive |
| CC(CO)OC(C)CO (centres undefined) (tested in a mixture with another compound) |  | inactive |
| CCc1c(C(=O)NN2CCCCC2)nn(-c2ccc(Cl)cc2Cl)c1-c1ccc(Br)cc1 |  | inactive |
| CNC(=O)[C@H]1O[C@@H](n2cnc3c(NCc4cc(Cl)ccc4OCc4cc(C)no4)ncnc32)[C@H](O)[C@@H]1N |  | inactive |
| C[Si]1(C)O[Si](C)(C)O[Si](C)(C)O[Si](C)(C)O1 |  | inactive |
| CCCCc1ccc2c(n1)[C@@H](c1ccc(OC)cc1C[C@H](C)C(=O)O)[C@H](C(=O)O)[C@H]2c1ccc2c(c1)OCO2 |  | inactive |
| CCCCN(CCCC)CCCC |  | inactive |
| CN[C@H]1CC[C@@H](c2ccc(Cl)c(Cl)c2)c2ccc(S(N)(=O)=O)cc21 |  | inactive |
| Cc1cc(=O)[nH]c(=S)[nH]1 |  | inactive |
| Cc1nc(-c2ccc3c(c2)CCN(CCC2CCC(NC(=O)/C=C/c4ccc(F)cc4)CC2)CC3)no1 (centres undefined) |  | inactive |
| Cc1ccc(Cl)cc1 |  | inactive |
| NC(=O)Cn1c(=O)cc(CCN2CCN(c3nccc4sccc34)CC2)c2ccc(F)cc21 |  | inactive |
| Cc1ccccc1Cl |  | inactive |
| Nc1nc(N)c2nc(CNc3ccc(C(=O)N[C@@H](CCC(=O)O)C(=O)O)cc3)cnc2n1 |  | inactive |
| COc1cc(S(=O)(=O)O)c(C)cc1N=Nc1c(O)ccc2cc(S(=O)(=O)O)ccc12 |  | inactive |
| FC(F)(F)C(F)(F)C(F)(F)C(F)(F)C(F)(F)C(F)(F)CCI |  | inactive |
| Cc1nc(C)nc(N2C[C@@H](C)N(c3ccnc([C@@H](C)O)n3)[C@@H](C)C2)n1 |  | inactive |
| NS(=O)(=O)c1cc2c(cc1Cl)NCNS2(=O)=O |  | inactive |
| Cc1cc(NC(=O)C(=O)O)cc(C)c1Oc1ccc(O)c2c1CCC2 |  | inactive |
| O=C(O)Cc1ccccc1Nc1c(Cl)cccc1Cl |  | inactive |
| O=c1[nH]cc(F)c(=O)[nH]1 |  | inactive |
